From PubChem BioAssay
TEAD-YAP block: TEAD-YAP interaction inhibition | HEK-TIYL cells, TEAD-Gal4/YAP UAS-luciferase luminescence | inhibition, % at 9.12 µM | actives 1.4% (n = 640,000) | AID 1259422; in the data active = inhibition above about 32%;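 note: 0% = median of test compound wells and 100% = reference inhibitor wells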
FBW7 act: human FBW7 E3 ligase activation, primary screen. AID 1259310. actives 0.13% (n = 650,000). normalized activity (activation), % at 26.1 µM. Q969H0. AlphaScreen FBW7–phospho-cyclin E peptide binding, activator screen; in the data active = normalized activity above about 1.9%;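 note: purified mutant Fbw7 with reduced substrate affinity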
GPR151 ag: human GPR151 activation | Q8TDV0 | PathHunter beta-arrestin GPR151 cells, luminescence | activation, % at 11.2 µM | actives 1% (n = 650,000); in the data active = activation above about 4.9%;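 note: 0% = median of compound wells and 100% = cells with positive control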
MITF inh: inhibitors of human MITF; AID 1259374; inhibition, % at 2.6 µM; AlphaScreen MITF homodimerization, bead proximity signal; O75030; actives 0.91% (n = 650,000); in the data active = inhibition above about 50%;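 note: 0% = vehicle wells with protein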
Target sequence (O75030 whole entry, looked up): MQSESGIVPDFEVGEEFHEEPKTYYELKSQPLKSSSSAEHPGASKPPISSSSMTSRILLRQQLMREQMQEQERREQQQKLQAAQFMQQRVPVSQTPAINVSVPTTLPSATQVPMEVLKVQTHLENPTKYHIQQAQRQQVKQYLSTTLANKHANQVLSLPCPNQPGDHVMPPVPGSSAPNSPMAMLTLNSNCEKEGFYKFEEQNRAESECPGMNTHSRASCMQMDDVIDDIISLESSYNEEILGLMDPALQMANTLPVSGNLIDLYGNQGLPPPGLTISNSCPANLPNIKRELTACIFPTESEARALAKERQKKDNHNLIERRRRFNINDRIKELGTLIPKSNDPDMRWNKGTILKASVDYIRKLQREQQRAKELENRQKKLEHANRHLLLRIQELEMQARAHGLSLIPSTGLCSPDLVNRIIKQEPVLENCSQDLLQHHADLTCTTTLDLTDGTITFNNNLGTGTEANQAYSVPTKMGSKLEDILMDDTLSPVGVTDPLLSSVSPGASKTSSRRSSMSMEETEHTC
MITF inh conf: human MITF inhibition, confirmation | inhibition, % at 2.6 µM | AlphaScreen MITF homodimerization, biotin/His-MITF beads | actives 16% (n = 4,700) | shares compounds with MITF inh;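 active = inhibition above a cutoff derived from the DMSO control wells, cut at about 28% in these data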;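 note: 0% = MITF dimer wells with DMSO only; inhibitors lower the bead chemiluminescence by keeping MITF from dimerizing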
AlphaScreen intf2: optically interferes with AlphaScreen signal; shares compounds with MITF inh; LysRS AlphaScreen counterscreen, signal interference, triplicate; inhibition, % at 2.6 µM; actives 7.6% (n = 4,700); AID 1259376;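 active = inhibition above a cutoff derived from the DMSO control wells, cut at about 30% in these data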
The depositor's hits bear a star; / = no result shown; ! = not active in a repeat. Rows were chosen to be rich in hits. Some 3.5% of all compounds tested hit in one or more screens of this group.

SMILES	TEAD-YAP block	FBW7 act	GPR151 ag	MITF inh	MITF inh conf	AlphaScreen intf2
COc1cc(OC)c(OC)cc1CN1CCN(C(C)C)CC1	7	0	-2	68*	4	3
N#Cc1ccc(NC(=O)c2ccccc2Br)cc1Cl	-47	1	-1	-7	/	/
CCC(C)N1CCN(Cc2cccc(C)c2)CC1 (stereo not drawn)	-1	0	1	37	/	/
COC(=O)C1=C(C)OC(N)=C(C(=O)OCc2ccccc2)C12C(=O)Nc1ccccc12 (stereo not drawn)	-1	1	-1	23	/	/
C[N+]1(C)C2CCC1CC(OC(=O)C(CO)c1ccccc1)C2 (stereo not drawn)	-5	0	0	63*!	-1	-10
CC(C(=O)N1CCC2(CC1)OCCO2)n1ncn2cccc2c1=O (stereo not drawn)	-1	0	-2	10	/	/
COc1ccc(C(=O)C2CCCN(Cc3cccc(C)n3)C2)c(C)c1 (stereo not drawn)	-5	0	0	13	/	/
CCC[C@@H]1NC(=O)[C@H]2CN(Cc3ccncc3)CCN2C1=O	9	0	1	12	/	/
C=CCOC(=O)C1C2NC(=S)N(CCCOC)C1(C)Oc1c(OC)cccc12 (stereo not drawn)	6	0	2	2	/	/
CN1CCN(Cc2ccccc2Cl)CC1	14	0	0	64*	3	7
COc1cc(CN2CCN(C(C)C)CC2)cc(OC)c1O	-11	0	-2	71*	14	14
COc1ccc2nc(N3CCN4CCCC4C3)c(C#N)cc2c1 (stereo not drawn)	4	0	0	-7	/	/
Cc1noc(C)c1CC(=O)N1CCCC(N2CCOCC2)C1 (stereo not drawn)	2	0	1	-1	/	/
Clc1ccc(CN2CCN(Cc3cccc(Cl)c3)CC2)cc1	-2	0	0	71*	17	17
O=[N+]([O-])c1ccccc1CN1CCN(c2ccc(F)cc2)CC1	5	0	0	54*	-2	-1
CC1CN(c2ccc(Cl)cc2[N+](=O)[O-])CC(C)N1 (stereo not drawn)	5	0	-1	12	/	/
CCN1CCN(Cc2ccc(OC)c(C)c2C)CC1	9	0	0	53*	0	3
COc1ccc(CN2CCN(Cc3ccc(Cl)cc3)CC2)cc1Br	12	0	-1	80*	6	7
COc1ccc(OC)c(-c2c(C#N)c(C)nc3c2N2CCC3CC2)c1	6	0	0	36	/	/
Cc1ccccc1CN1CCN(Cc2ccccc2[N+](=O)[O-])CC1	-7	0	0	61*	2	-3
CCN1CCN(Cc2ccccc2OC)CC1	-3	0	0	-67	/	/
COC(=O)C1=C(C)OC(N)=C(C#N)C12C(=O)Nc1ccc(Br)cc12 (stereo not drawn)	10	0	2	4	/	/
COc1cccc(CN2CCN(Cc3ccccc3Cl)CC2)c1	-11	0	0	86*	26	13
CSc1ccc(CN2CCN(Cc3ccccc3Br)CC2)cc1	2	0	0	75*	12	26
COc1ccccc1CN1CCN(Cc2ccccc2Cl)CC1	1	0	1	82*	1	15
SMILES	TEAD-YAP block	FBW7 act	GPR151 ag	MITF inh	MITF inh conf	AlphaScreen intf2
CCCCCCC1C(=O)NC(=S)NC1=O	3	0	0	0	/	/
CN1CCN(Cc2coc3ccccc3c2=O)CC1	55*	0	3	51*	1	8
O=C(CN1CCN(C(=O)COc2ccccc2F)CC1)c1cccs1	12	0	2	51*	7	20
CCC(CC)N1CCN(Cc2cccc(OC)c2)CC1	-2	0	2	73*	6	12
CSc1ccc(CN2CCN(Cc3ccc(Br)cc3)CC2)cc1	-2	0	2	78*	14	13
COc1ccc(Sc2ccc(C=C3C(=O)NC(=O)NC3=O)o2)cc1	9	0	0	9	/	/
NC(N)=NNC1NC(=O)NC1NN=C(N)N (stereo not drawn)	-4	0	1	-1	/	/
CN1/C(=C/C=C2C(=O)NC(=S)NC2=O)C(C)(C)c2ccccc21	-4	1	0	8	/	/
CC1(C)CC(=O)c2sc(N[N+](=O)[O-])nc2C1	-13	0	0	84*	-1	-4
COP1(=S)/C(=C2/N(C)c3ccccc3C2(C)C)C=NN1c1ccccc1 (stereo not drawn)	6	0	0	12	/	/
CCn1c(O)c(C(c2ccccn2)c2c(O)n(CC)c(=S)[nH]c2=O)c(=O)[nH]c1=S	5	0	1	54*	20	56*
C[C@H]1CCC/C=C/[C@@H]2C[C@H](O)C[C@H]2[C@H](O)/C=C/C(=O)O1	68*	0	-3	11	/	/
O=C1NC(=O)C(Br)(Cc2ccccc2)C(=O)N1	5	0	0	9	/	/
Cc1cccc(CN2CCN3C(=O)[C@@H](CO)NC(=O)[C@H]3C2)n1	-9	0	0	-9	/	/
Cc1ccc(S(=O)(=O)N/N=C/c2ccc(C#N)cc2)cc1[N+](=O)[O-]	13	0	-3	3	/	/
CCc1ccc(CN2CCN(Cc3ccccc3Br)CC2)cc1	3	0	1	57*	-2	6
CCC(C)N1CCN(Cc2ccccc2[N+](=O)[O-])CC1 (stereo not drawn)	7	0	1	74*	13	-14
O=C(COc1ccccc1)N1CCN(Cc2ccccn2)CC1	3	0	1	78*	-1	2
Cc1cccc(CN2CCN(Cc3ccc(Cl)cc3)CC2)c1	10	0	0	59*	9	16
CC(C)N1CCN(Cc2cccc([N+](=O)[O-])c2)CC1	-20	0	1	67*	4	10
O=C(COc1ccc(Cl)cc1)N1CCN(Cc2ccccc2F)CC1	1	0	4	60*	7	1
CCOc1cc(CN2CCN(Cc3ccccc3)CC2)ccc1O	1	0	4	56*	5	-3
CCOc1cccc(CN2CCN(Cc3ccccc3)CC2)c1O	-4	0	0	5	/	/
CCN1CCN(Cc2ccc(SC)cc2)CC1	4	0	1	39	/	/
CCOC(=O)C1C2NC(=S)N(CCc3ccccc3)C1(C)Oc1ccc(Br)cc12 (stereo not drawn)	5	0	3	18	/	/
SMILES	TEAD-YAP block	FBW7 act	GPR151 ag	MITF inh	MITF inh conf	AlphaScreen intf2
CCOc1ccc(CN2CCN(Cc3ccc(Cl)cc3)CC2)cc1	4	0	0	58*	20	14
Brc1cccc(CN2CCN(Cc3ccc4c(c3)OCO4)CC2)c1	3	0	1	64*	-3	7
CC(C)N1CCN(Cc2ccccc2Br)CC1	-2	0	2	51*	0	-4
Oc1ccc(CN2CCN(c3ccc(Cl)cc3)CC2)cc1	-3	0	2	11	/	/
COc1ccc(CN2CCN(Cc3cccc(OC)c3)CC2)cc1	2	0	2	63*	12	12
Cc1c(O)c(O)cc2c1CC=C1[C@@]2(C)CC[C@@]2(C)C3C[C@](C)(C(=O)O)CC[C@]3(C)CC[C@]12C (stereo partly drawn)	56*	0	-1	-3	/	/
CC1(C)C(C(=O)Nc2cccc3ccccc23)C1(C)C	2	0	0	3	/	/
